# The whole screen tested about 5,500 compounds, of which about 2,000 (36%) were called active. Not shown: some 18% with an inconclusive outcome. The list shows a part of the results. Unmarked numbers belong to inactive results. Rule as the data show it: active = normalized growth mostly below about 0.91 (no sharp cut-off); inconclusive = no clear call, values can overlap the other calls; inactive = mostly above about 0.92.
# Experiment: chemical genetic growth profiling, strain panel (AID 1159580);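 also: tested at 20 µM; growth read once vehicle control cultures reached saturation at 30 °C; 1 = growth at the plate median or of vehicle wells; lower values mean less growth of the strain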
# Settings: S. cerevisiae deletion strains, growth OD
compound,measurement,setting,value
COc1c(-c2coc3cc4c(cc3c2=O)CC(O)C(C)(C)O4)ccc2c1C=CC(C)(C)O2 (centres undefined),normalized growth,"locus YAL021C, strain ccr4, active compounds read low",0.992
same,normalized growth,"locus YAL026C, strain drs2, active compounds read low",0.978
same,normalized growth,"locus YAL030W, strain snc1, active compounds read low",0.996
same,normalized growth,"locus YBL061C, strain skt5, active compounds read low",0.983
same,normalized growth,"locus YBR009C, strain hhf1, active compounds read low",0.97
same,normalized growth,"locus YBR023C, strain chs3, active compounds read low",0.983
same,normalized growth,"locus YBR171W, strain sec66, active compounds read low",0.973
same,normalized growth,"locus YBR231C, strain swc5, active compounds read low",0.989
same,normalized growth,"locus YBR279W, strain paf1, active compounds read low",0.989
same,normalized growth,"locus YCL011C, strain gbp2, active compounds read low",0.992
same,normalized growth,"locus YCL016C, strain dcc1, active compounds read low",0.986
same,normalized growth,"locus YCL069W, strain vba3, active compounds read low",0.97
same,normalized growth,"locus YCR088W, strain abp1, active compounds read low",0.979
same,normalized growth,"locus YDL005C, strain med2, active compounds read low",0.972
same,normalized growth,"locus YDL040C, strain nat1, active compounds read low",0.987
same,normalized growth,"locus YDR001C, strain nth1, active compounds read low",0.979
same,normalized growth,"locus YDR069C, strain doa4, active compounds read low",1
same,normalized growth,"locus YDR137W, strain rgp1, active compounds read low",0.902
same,normalized growth,"locus YDR159W, strain sac3, active compounds read low",0.973
same,normalized growth,"locus YDR195W, strain ref2",1.05
same,normalized growth,"locus YDR297W, strain sur2, active compounds read low",0.978
same,normalized growth,"locus YDR334W, strain swr1, active compounds read low",0.958
same,normalized growth,"locus YDR335W, strain msn5, active compounds read low",0.974
same,normalized growth,"locus YDR392W, strain spt3, active compounds read low",0.829
same,normalized growth,"locus YEL003W, strain gim4, active compounds read low",0.99
same,normalized growth,"locus YEL037C, strain rad23, active compounds read low",0.973
same,normalized growth,"locus YEL061C, strain CIN8 (second series), active compounds read low",0.98
same,normalized growth,"locus YER015W, strain faa2, active compounds read low",0.991
same,normalized growth,"locus YER016W, strain bim1, active compounds read low",0.992
same,normalized growth,"locus YER111C, strain swi4, active compounds read low",0.973
same,normalized growth,"locus YER155C, strain BEM2 (second series), active compounds read low",0.967
same,normalized growth,"locus YFR010W, strain ubp6, active compounds read low",0.989
same,normalized growth,"locus YGL167C, strain pmr1, active compounds read low",0.969
same,normalized growth,"locus YGL173C, strain kem1, active compounds read low",0.989
same,normalized growth,"locus YGL227W, strain vid30, active compounds read low",0.992
same,normalized growth,"locus YGL240W, strain doc1, active compounds read low",0.979
same,normalized growth,"locus YGL253W, strain hxk2, active compounds read low",0.983
same,normalized growth,"locus YHR013C, strain ard1, active compounds read low",0.954
same,normalized growth,"locus YHR027C, strain rpn1, active compounds read low",1
same,normalized growth,"locus YHR030C, strain SLT2, active compounds read low",0.932
same,normalized growth,"locus YHR079C, strain IRE1, active compounds read low",0.929
same,normalized growth,"locus YHR142W, strain chs7, active compounds read low",0.942
same,normalized growth,"locus YJL092W, strain hpr5, active compounds read low",0.99
same,normalized growth,"locus YJL095W, strain BCK1 (second series), active compounds read low",0.983
same,normalized growth,"locus YJL095W, strain BCK1, active compounds read low",0.94
same,normalized growth,"locus YJL115W, strain asf1, active compounds read low",0.971
same,normalized growth,"locus YJL129C, strain trk1, active compounds read low",0.887
same,normalized growth,"locus YJL154C, strain vps35, active compounds read low",0.97
same,normalized growth,"locus YJL164C, strain tpk1, active compounds read low",0.974
same,normalized growth,"locus YJL166W, strain qcr8, active compounds read low",0.979
same,normalized growth,"locus YJL187C, strain SWE1, active compounds read low",0.991
same,normalized growth,"locus YJR066W, strain TOR1, active compounds read low",0.865
same,normalized growth,"locus YKL160W, strain elf1, active compounds read low",0.992
same,normalized growth,"locus YKR026C, strain gcn3, active compounds read low",0.957
same,normalized growth,"locus YKR091W, strain srl3, active compounds read low",0.992
same,normalized growth,"locus YLL001W, strain dnm1, active compounds read low",0.991
same,normalized growth,"locus YLL026W, active compounds read low",0.989
same,normalized growth,"locus YLL041C, strain sdh2, active compounds read low",1.01
same,normalized growth,"locus YLR027C, strain aat2, active compounds read low",0.996
same,normalized growth,"locus YLR113W, strain HOG1, active compounds read low",0.996
same,normalized growth,"locus YLR221C, strain rsa3, active compounds read low",0.991
same,normalized growth,"locus YLR258W, strain gsy2, active compounds read low",0.965
same,normalized growth,"locus YLR262C, strain YPT6 (second series), active compounds read low",0.877
same,normalized growth,"locus YLR320W, strain mms22, active compounds read low",0.962
same,normalized growth,"locus YLR342W, strain FKS1, active compounds read low",0.98
same,normalized growth,"locus YLR357W, strain rsc2, active compounds read low",0.967
same,normalized growth,"locus YLR370C, strain arc18, active compounds read low",0.995
same,normalized growth,"locus YLR384C, strain iki3, active compounds read low",0.976
same,normalized growth,"locus YML120C, strain ndi1, active compounds read low",1.01
same,normalized growth,"locus YMR058W, strain fet3, active compounds read low",0.993
same,normalized growth,"locus YMR125W, strain sto1, active compounds read low",0.988
same,normalized growth,"locus YMR129W, active compounds read low",0.982
same,normalized growth,"locus YMR205C, strain PFK2, active compounds read low",0.961
same,normalized growth,"locus YMR231W, strain pep5, active compounds read low",0.963
same,normalized growth,"locus YNL071W, strain lat1, active compounds read low",0.975
same,normalized growth,"locus YNL183C, strain NPR1, active compounds read low",0.922
same,normalized growth,"locus YNL209W, strain ssb2, active compounds read low",1
same,normalized growth,"locus YNL248C, strain rpa49, active compounds read low",0.971
same,normalized growth,"locus YNL322C, strain KRE1 (second series), active compounds read low",1.02
same,normalized growth,"locus YNR049C, strain mso1, active compounds read low",0.99
same,normalized growth,"locus YOR001W, strain rrp6, active compounds read low",0.973
same,normalized growth,"locus YOR070C, strain gyp1, active compounds read low",0.992
same,normalized growth,"locus YOR080W, strain dia2, active compounds read low",0.994
same,normalized growth,"locus YOR083W, strain WHI5, active compounds read low",0.978
same,normalized growth,"locus YOR106W, strain vam3, active compounds read low",0.962
same,normalized growth,"locus YOR231W, strain MKK1, active compounds read low",0.94
same,normalized growth,"locus YOR265W, strain rbl2, active compounds read low",0.98
same,normalized growth,"locus YOR270C, strain vph1, active compounds read low",0.608 (active)
same,normalized growth,"locus YOR290C, strain snf2, active compounds read low",0.955
same,normalized growth,"locus YPL051W, strain arl3, active compounds read low",0.972
same,normalized growth,"locus YPL078C, strain atp4, active compounds read low",0.972
same,normalized growth,"locus YPL106C, strain sse1, active compounds read low",1.01
same,normalized growth,"locus YPL240C, strain hsp82, active compounds read low",0.982
same,normalized growth,"locus YPL256C, strain CLN2, active compounds read low",0.922

# From PubChem BioAssay AID1159580 (chemical genetic matrix, 2015)
